Data: PubChem BioAssay AID1347416 (National Center for Advancing Translational Sciences (NCATS), 2020)
Hit rate of the full screen: of about 4,100 compounds, about 1,600 (39%) were called active. Not shown: some 25% with an inconclusive outcome. Calls come from the whole dose curve; as a rule, active = well fitted inhibition curve with a large enough effect; inconclusive = small, poorly fitted or top-dose-only effect; inactive = no such curve, though single readings can be large or run the other way. This is one part of the list.

Assay: qHTS Validation assay for Inhibitors of Plasmodium falciparum Dd2 growth in vitro; note: nearly all actives have a fitted effect of over 70% in size
Conditions: P. falciparum Dd2 in RBCs, SYBR Green growth, 72 h; series mostly up to 28.7 µM; activity change, negative = inhibition: at the top concentration
Summary of the method: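 P. falciparum Dd2-infected red blood cells (2.5% hematocrit, 0.3% parasitemia) grown 72 h at 37 °C under 5% O2 with compounds in a titration, 29 uM to 0.5 nM final. Growth read as SYBR Green-1 fluorescence after ~16 h lysis; artesunate 300 nM as positive control.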
% is set by controls: 0 for no effect and ±100 for the full control effect; potency is the fitted concentration of half-maximal effect.

Structure (SMILES) | Potency | activity change, negative = inhibition
Cc1cc(C)c2oc(=O)cc(CN3CCCCC3)c2c1 | 13.3 µM (active) | –
CCN1CCN(Cc2ccc(NC(=O)c3cc(NC(=O)C4=NN(c5ccccc5)C(=O)C4)cc(OC)c3)cc2C(F)(F)F)CC1 | 8.41 µM (active) | –
O=C(NC1CCN(c2cc(-c3ccc(Cl)cc3)[nH]n2)C1)c1ccccc1 (configuration not stated) | – | 8.13% (inactive)
Nc1nc(-c2ccccn2)nc(N)c1Cc1ccccc1F | 13.3 µM (active) | –
CCCN1CCC2(CCN(C(=O)c3cccc(Cl)c3)CC2)Oc2ccccc21 | – | -10.4% (inactive)
Cc1ccc(C(=O)N2CCCC(n3cc(-c4nc(-c5ccccc5)no4)nn3)C2)cc1 (configuration not stated) | – | 0.926% (inactive)
c1ccc(-c2ccc3ncc(Nc4cccnc4)n3n2)cc1 | 4.85 µM (active) | –
CCn1cc(CN2CCCC23CCN(c2cc(C)nc4ccccc24)CC3)c(C)n1 | 4.22 µM (active) | –
CCCCCCSc1ccc([C@H]2N[C@@](Cc3ccccc3)(C(=O)OC)[C@H]3C(=O)N(CC)C(=O)[C@@H]23)cc1 | 3.35 µM (active) | –
CCOC(=O)Cn1c(=O)oc2cc(S(=O)(=O)N3CCCC(C)C3)ccc21 (configuration not stated) | – | 1.29% (inactive)
NNC(=O)CN1C(=O)Nc2ccc(Cl)cc2C1c1ccccc1 (configuration not stated) | – | 35.4% (inactive)
CC(C)CN(Cc1cc(=O)oc2cc3c(cc12)CCCC3)CC(C)C | 15 µM (active) | –
CCOC(=O)c1c(C)[nH]c(C)c1S(=O)(=O)N1CCCC(C(=O)N2CCN(c3cccc(C)c3C)CC2)C1 (configuration not stated) | 1.33 µM (active) | –
CCC(Oc1ccccc1)C(=O)Nc1cc(C(F)(F)F)ccc1N1CCOCC1 (configuration not stated) | 7.5 µM (active) | –
Cc1ccc(C(=O)NCc2nnc3c(-c4nc(C(C)C)no4)cccn23)cc1 | – | -1.73% (inactive)
CCc1cc(=O)n(CC(=O)Nc2ccccc2OC)c(-c2ccccc2)n1 | – | -27.4% (inactive)
CC1(C)C[C@H](NCc2ccc(CO)o2)[C@@]2(CCC(=O)NCCN3CCOCC3)CC[C@](C)(O)C[C@@H]12 | – | 4.43% (inactive)
COc1ccc(C)cc1NC(=O)N1CCCC2(C1)Nc1cccnc1NC2=NC1CCCC1 (configuration not stated) | 6.68 µM (active) | –
CCCCN(C)CCCNC(=O)Cn1ncc2c3ccccc3n(Cc3cc(C)ccc3C)c2c1=O | 0.75 µM (active) | –
CCc1nnc([C@@H]2CC(F)(F)CN2Cc2cccn2C)o1 | – | -14.9% (inactive)
COc1ccc(CCN(C)C(=O)CC(c2cccc(F)c2)c2cn(C)c3ccccc23)cc1OC (configuration not stated) | 8.41 µM (active) | –
CC(C)CN1C(=O)c2cccn2CC1C(=O)O (configuration not stated) | – | 31.9% (inactive)
COc1ccc2nc(C[C@@H]3C[C@@H](C(C)C)[C@H](CNCc4ccccc4OC)C=C3C)[nH]c2c1 | 9.44 µM (active) | –

Structure (SMILES) | Potency | activity change, negative = inhibition
CCN(CC)CCNC(=O)c1cn(CC)c2ccc(S(=O)(=O)N3CCOCC3)cc2c1=O | – | 29.7% (inactive)
Cc1ccc(NC(=O)CCS(=O)(=O)c2ccc(Br)cc2)c(C)c1 | – | 40% (inactive)
COc1cc(OC)cc(C(=O)N2CCC(c3nc(C4CCOC4)no3)CC2)c1 (configuration not stated) | – | 12.6% (inactive)
Cc1ccc(N(Cc2cccs2)C(=O)C(C)Oc2ccc(Cl)c(C)c2)cc1 (configuration not stated) | 7.5 µM (active) | –
Cc1cc(C)n(-c2nc3cc(Cl)ccc3nc2N2CCN(c3ccccc3F)CC2)n1 | – | 28.4% (inactive)
CCc1cccc2sc(N3CCN(C(=O)c4ccc([N+](=O)[O-])o4)CC3)nc12 | 1.06 µM (active) | –
CCNc1nc(NC(C)CC)nc(ON=C(C)C)n1 (configuration not stated) | 8.41 µM (active) | –
O=C(CSc1nc(Nc2ccccc2)nc(N2CCOCC2)n1)Nc1cc(Cl)ccc1O | 2.37 µM (active) | –
CC(=O)C1=C(c2ccc(Cl)c(Cl)c2)N(C(C)=O)n2cnnc2S1 | 3.76 µM (active) | –
CC(C)c1cccc(NC(=O)c2ccc(CN3C(=O)NC4(CCOCC4)C3=O)cc2)c1 | – | -0.362% (inactive)
CCC(C(=O)Nc1nc(C)c(C)s1)c1ccccc1 (configuration not stated) | – | -13.3% (inactive)
COc1ccc(-c2ccc3ncc(Nc4cccc(C(F)(F)F)c4)n3n2)cn1 | 12.2 µM (active) | –
CCCn1c(SCC(=O)Nc2cc(Cl)ccc2Cl)n[nH]c1=O | 5.31 µM (active) | –
c1ccc(COc2cncc(-c3cccnc3)c2)cc1 | – | 1.56% (inactive)
CCc1noc(-c2cccn3c(CNC(=O)c4cccc(F)c4)nnc23)n1 | – | -0.302% (inactive)
Cc1cccc(-c2cc3nc(C)c(C)c(NCCCn4ccnc4)n3n2)c1 | 5.31 µM (active) | –
CCOC(=O)c1c[nH]c2cc(OCC(C)C)c(OCC(C)C)cc2c1=O | 0.944 µM (active) | –
COc1cccc(NC(=O)c2cccc3c(=O)c4c([nH]c23)CCCC4)c1 | 2.99 µM (active) | –
Cc1cc(C(=O)Nc2cnn(Cc3ccc(Cl)cc3Cl)c2)no1 | 9.44 µM (active) | –
O=C(c1ccccc1OCC1CCCN(Cc2ccncc2F)C1)N1CCCCC1 (configuration not stated) | 10.6 µM (active) | –
Cc1cc(NC2C3CC4CC(C3)CC2C4)n2nnnc2n1 (configuration not stated) | – | -20.8% (inactive)
O=S(=O)(c1ccc(F)cc1)N1CCN(C(=S)NC2CC2)CC1 | 3.35 µM (active) | –
CCCn1c(=N)c(C(=O)NC2CCCCC2)cc2c(=O)n3cc(C)ccc3nc21 | – | -8.41% (inactive)

Structure (SMILES) | Potency | activity change, negative = inhibition
O=C(Nc1cccc(-c2nc3ccccc3[nH]2)c1)c1ccc(C(=O)Nc2cccc(-c3nc4ccccc4[nH]3)c2)cc1 | 2.66 µM (active) | –
CCOc1ccccc1C(=O)N1CCN(C(=O)c2nnn3c2COC(c2ccccc2)C3)CC1 (configuration not stated) | 16.8 µM (active) | –
COc1ccc(C(=O)N[C@@H]2CN(Cc3cccc(OC)c3)CCC[C@H]2O)cc1 | 10.9 µM (active) | –
COCCn1cnc2ccc(-c3ccccc3)nc2c1=O | – | -1.86% [at 57.5 µM] (inactive)
COC1CN(c2ccc(C)cc2)C12CCN(C(=O)CCc1nc3ccccc3s1)CC2 (configuration not stated) | 10.6 µM (active) | –
O=C1NC(=NC2CCCC2)C2(CCN(Cc3ccsc3)C2)N1c1cccnc1 (configuration not stated) | – | -11.2% (inactive)
CC(C)C(=O)OCC(=O)[C@@]12O[C@H](C3CCCCC3)O[C@@H]1C[C@H]1[C@@H]3CCC4=CC(=O)C=C[C@]4(C)[C@H]3[C@@H](O)C[C@@]12C | 2.66 µM (active) | –
O=C(Nc1cccc(C(F)(F)F)c1)c1nc2c(o1)CCN(Cc1cccc(F)c1)CC2 | – | 13.4% [at 43.1 µM] (inactive)
Cc1cn2nc(C(=O)Nc3ccc4c(c3)OCCO4)cc2c(N(C)Cc2ccccc2)n1 | – | -6.41% (inactive)
OC(CNCC1CCCO1)Cn1c2ccc(Cl)cc2c2cc(Cl)ccc21 (configuration not stated) | 1.19 µM (active) | –
CC(=O)NCCc1ncc(C)n1C1CCCCCC1 | – | -24.6% (inactive)
N#Cc1c(N2CCN(c3ccc(F)cc3)CC2)nc(N)c2c(N)nc3c(c12)CC(=O)N3C1CC1 | 0.668 µM (active) | –
CCc1cc(CN(C)C(=O)c2cc(COc3ccccc3F)[nH]n2)on1 | – | 29.2% (inactive)
CC1(C)N=C(N)N=C(N)N1c1ccc(OCCCOc2ccccc2)c(Cl)c1 | 2.99 µM (active) | –
CN(CCNC(=O)c1cc2c(-c3ccccc3F)nn(C)c2s1)C1CCCCC1 | 5.96 µM (active) | –
CC12CC3CC(C)(C1)CC(Nc1nc(N4CCOCC4)nc4ccccc14)(C3)C2 | 9.44 µM (active) | –
COc1ccc(CNC(=O)C2CCN(C(=O)c3cc4c(=O)[nH]c(C)cn4n3)CC2)cc1 | – | 2.01% (inactive)
Cc1ccc(NC(=O)c2c(NC(=O)c3ccco3)sc3c2CCC(C(C)(C)C)C3)c(C)c1 (configuration not stated) | – | 11.1% (inactive)
CCOc1ccccc1C1NC(=O)N(CC(=O)Nc2ccc(OC)cc2)C2=C1C(=O)OC2 (configuration not stated) | – | -4.47% (inactive)
O=C1NC2(CCN(C(=O)c3ccc(C(F)(F)F)cc3)CC2)COc2ccccc21 | 8.41 µM (active) | –
COc1ccc(N2CCN(c3cc(C4CC(N)C4)nc(N)n3)CC2(C)C)cc1 (configuration not stated) | 2.99 µM (active) | –
O=C(Nc1ccc2c(N3CCCCC3)ncnc2c1)c1cc(F)cc(F)c1 | 1.88 µM (active) | –
COC(=O)[C@@H]1Cc2ncn(C(C)C)c2CN1S(=O)(=O)c1cccc(C(F)(F)F)c1 | – | 37.8% [at 43.1 µM] (inactive)

Structure (SMILES) | Potency | activity change, negative = inhibition
COc1cccc(CN2CCC3(CC2)Cc2ccccc2NC3=O)c1 | – | -8.07% (inactive)
COc1cc(NC2CCCCC2O)c2nc(-c3ccc(Cl)cc3)ccc2c1 (configuration not stated) | 5.31 µM (active) | –
Cc1cc(C)n(CC(=O)N2C[C@@H](COc3ccccc3)[C@H](C(N)=O)C2)n1 | – | 15.8% (inactive)
Cc1cc(NC2CCCCC2)nc(NCc2ccccc2)n1 | 16.8 µM (active) | –
COCCO[C@H]1C(=O)N(C2CCN(C(=O)COc3ccccc3)CC2)[C@H]1c1ccncc1 | – | 9.04% (inactive)
COc1ccc(Nc2cc(C)nc(NCc3ccccc3)n2)cc1 | 13.3 µM (active) | –
CN(CC1CCN(CCc2ccc(Cl)cc2)CC1)C(=O)c1ccccc1C#N | – | -11.9% (inactive)
COc1ccccc1CN1CCC(CNC(=O)c2cnn(-c3cccc(Cl)c3)c2C2CCN(C(=O)OC(C)(C)C)CC2)CC1 | 7.5 µM (active) | –
N=c1c2c3c(sc2ncn1Nc1ccccc1)CCC3 | 3.35 µM (active) | –
CC(C)c1ccccc1OCC(O)CN(CC(O)COc1cccc2ccccc12)C(C)C (configuration not stated) | 2.37 µM (active) | –
CC(=O)c1c(N2CCN(C)CC2)[nH]c(-c2ccccc2)nc1=S | 5.96 µM (active) | –
Cc1cc(Nc2cccc(C(F)(F)F)c2)nc2ccc(NC(=O)c3cncc(Br)c3)cc12 | 2.37 µM (active) | –
Cc1noc(C)c1-c1cc2c(cc(-c3ccccc3)n2C)c(-c2cccnc2)n1 | 10.9 µM (active) | –
Fc1cccc(NC(=S)NNc2c3ccccc3nc3ccccc23)c1 | 15 µM (active) | –
COCCNc1ncccc1-c1noc([C@@H]2CCCN2Cc2ccccn2)n1 | 7.69 µM (active) | –
COc1ccc(-c2noc(N3CCN(c4ccc(C)cc4)C(C)C3)n2)cc1OC (configuration not stated) | – | 19.4% (inactive)
COc1ccccc1CC(=O)N1CCC2(CC1)N=C(c1cccc(Br)c1)NO2 | – | -7.17% (inactive)
O=C(Nc1ccc(F)c(F)c1)c1ccc(=O)n(Cc2ccc(F)cc2)c1 | – | 3.37% (inactive)
CC(C)CCN1CCC2(CC1)CC(=O)N(c1ccccc1)c1ccccc1O2 | – | -9.65% (inactive)
CCCC(C)C(=O)Nc1ncc(S(=O)(=O)c2ccc([N+](=O)[O-])cc2)s1 (configuration not stated) | 5.96 µM (active) | –
CCOCCCNC(=O)CN1C(=O)c2c(c3ccccc3n2C)C1c1ccc(OC)cc1 (configuration not stated) | – | 0% (inactive)
CC(C)(C)OC(=O)N1CCC(c2c(C(=O)NCCN3CCc4ccccc4C3)cnn2-c2ccc(F)cc2F)CC1 | 5.31 µM (active) | –
COc1ccc2[nH]c(C)c(CCN(Cc3cccs3)C(=S)Nc3ccc(F)cc3)c2c1 | 4.22 µM (active) | –
